Values joined by “and” are separate entries in the source; they are usually repeats but may differ in a detail not shown here. Equal values may be shown once. Records with an inconclusive call do not appear. A call without a number means that no potency is given here. The source holds several records for some structures; these can differ, active in one and inactive in another. Active and inactive are the calls of the source. Unless noted, calls come from the whole dose curve; as a rule, active = well fitted curve in the direction sought with a large enough effect in the repeat runs; inconclusive = weak or mixed curves; inactive = no such curve, though single readings can be large; an effect the other way counts as inactive or inconclusive.
Assays:
[1] = qHTS assay to identify aromatase inhibitors - cell viability counter screen (AID 743084);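 note: cells stimulated with testosterone during compound exposure; nearly all actives have a fitted effect of over 55% in size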; note: potency is the fitted concentration of half-maximal effect
[2] = qHTS assay to identify small molecule that activate the aryl hydrocarbon receptor (AhR) signaling pathway - cell viability counter screen (AID 743086);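 note: HepG2 liver cells carrying the AhR DRE luciferase reporter; series mostly up to about 70 µM; nearly all actives have a fitted effect of over 45% in size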
Summary of the method: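 HepG2-AhR-luc (HG2L7.5c1) cells, 4000/well, were preincubated 5 h at 37C, exposed to compound in qHTS format for 24 hr at 37C, then given CellTiter-Fluor for 30 min; viability was read as fluorescence in the reporter wells.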

[3] = target: Peroxisome proliferator-activated receptor gamma (Homo sapiens) (UniProt P37231); test: qHTS assay to identify small molecule agonists of the peroxisome proliferator-activated receptor gamma (PPARg) signaling pathway (AID 743094; active = well fitted activation curve with a large enough effect in the signal ratio in the repeat runs, not every such curve was filed as active; the % refers to the signal ratio)
Sequence of Peroxisome proliferator-activated receptor gamma (Homo sapiens) (P37231 whole entry, looked up): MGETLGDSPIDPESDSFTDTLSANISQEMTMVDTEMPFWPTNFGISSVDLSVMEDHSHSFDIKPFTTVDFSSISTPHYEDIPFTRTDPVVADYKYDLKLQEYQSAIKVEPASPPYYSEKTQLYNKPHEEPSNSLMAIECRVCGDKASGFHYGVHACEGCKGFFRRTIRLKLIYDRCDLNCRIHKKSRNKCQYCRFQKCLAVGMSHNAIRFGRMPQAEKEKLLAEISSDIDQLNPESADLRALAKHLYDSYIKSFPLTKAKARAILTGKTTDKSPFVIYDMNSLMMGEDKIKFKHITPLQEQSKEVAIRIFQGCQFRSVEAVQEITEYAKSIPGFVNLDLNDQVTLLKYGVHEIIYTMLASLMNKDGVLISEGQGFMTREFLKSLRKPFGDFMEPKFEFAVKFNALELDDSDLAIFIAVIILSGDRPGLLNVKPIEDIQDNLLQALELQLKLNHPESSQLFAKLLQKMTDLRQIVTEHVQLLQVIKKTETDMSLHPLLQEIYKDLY
Summary of the method: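 Fluorescence-based beta-lactamase readout in HEK293H PPARg UAS-bla cells after 17 h compound exposure (37C) and 1 h B/G FRET substrate incubation at room temperature.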

[4] = qHTS assay to identify small molecule antagonists of the peroxisome proliferator-activated receptor gamma (PPARg) signaling pathway - cell viability counter screen (AID 743194); note: nearly all actives have a fitted effect of over 55% in size
Summary of the method: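 PPARg-UAS-bla HEK293H cells were plated, rested 5 h at 37 C, then treated with compounds plus rosiglitazone (50 nM final) for 17 h at 37 C; viability was then read by CellTiter-Glo luminescence after 30 min at room temperature.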

[5] = qHTS assay for small molecule agonists of the antioxidant response element (ARE) signaling pathway (AID 743202; active = well fitted activation curve with a large enough effect in the signal ratio in the repeat runs, not every such curve was filed as active; the % refers to the signal ratio; note: potency is the fitted concentration of half-maximal effect)
Summary of the method: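 Steps: seed ARE-bla HepG2 cells (2,000/well); incubate 5 h at 37 C; add compounds by pin tool; incubate 16 h at 37 C; add FRET substrate; read fluorescence after 2 h at RT.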

[6] = qHTS assay for small molecule agonists of the antioxidant response element (ARE) signaling pathway - cell viability counter screen (AID 743203; calls by dose curve; note: nearly all actives have a fitted effect of over 55% in size)
Summary of the method: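 Parallel cytotoxicity read-out for the ARE-bla screen: HepG2 reporter cells, 16 hrs with compounds, then CellTiter-Glo luminescence.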

[7] = qHTS assay for small molecule activators of the heat shock response signaling pathway - cell viability counter screen (AID 743209); note: nearly all actives have a fitted effect of over 50% in size
Summary of the method: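 To flag cytotoxic compounds, HSE-bla HeLa cells plated at 1500 cells/well were dosed for 5 h at 37 C, followed by the reporter FRET read and then CellTiter-Glo, with luminescence recorded 30 min after reagent addition.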

[8] = qHTS assay for small molecule activators of the heat shock response signaling pathway (AID 743210; active = well fitted activation curve with a large enough effect in the signal ratio in the repeat runs, with a control signal flat, not every such curve was filed as active; the % refers to the signal ratio;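 note: HeLa cells with beta-lactamase reporter driven by heat shock elements; series mostly up to about 63 µM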)
Summary of the method: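 Activation of heat shock element-controlled beta-lactamase expression is measured in HeLa cells by LiveBLAzer FRET fluorescence, with compound exposure lasting 5 h at 37 C and substrate loading 2.5 h at room temperature.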

[9] = qHTS assay to identify small molecule agonists of the peroxisome proliferator-activated receptor delta (PPARd) signaling pathway - cell viability counter screen (AID 743211); note: nearly all actives have a fitted effect of over 55% in size
Summary of the method: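 Multiplexed format: after the 2 h room-temperature LiveBLAzer B/G FRET step, CellTiter-Glo was added to the same wells. Luminescence after 30 min gave cell viability; compound exposure was 17 h at 37C.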

[10] = target: Peroxisome proliferator-activated receptor delta (Homo sapiens) (UniProt Q03181); test: qHTS assay to identify small molecule agonists of the peroxisome proliferator-activated receptor delta (PPARd) signaling pathway (AID 743212; calls by dose curve)
Sequence of Peroxisome proliferator-activated receptor delta (Homo sapiens) (Q03181 whole entry, looked up): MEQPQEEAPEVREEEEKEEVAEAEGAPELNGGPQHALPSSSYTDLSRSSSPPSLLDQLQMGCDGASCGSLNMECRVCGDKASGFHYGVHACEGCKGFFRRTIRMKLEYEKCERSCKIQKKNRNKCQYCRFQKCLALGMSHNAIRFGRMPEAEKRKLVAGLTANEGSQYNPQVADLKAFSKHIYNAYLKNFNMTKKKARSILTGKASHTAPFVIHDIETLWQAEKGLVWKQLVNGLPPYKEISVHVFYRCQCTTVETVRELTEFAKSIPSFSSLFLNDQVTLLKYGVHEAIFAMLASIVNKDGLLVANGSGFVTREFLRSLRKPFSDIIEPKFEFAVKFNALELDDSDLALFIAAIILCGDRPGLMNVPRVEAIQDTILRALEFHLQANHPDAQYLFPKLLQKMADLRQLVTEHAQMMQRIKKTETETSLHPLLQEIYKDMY
Summary of the method: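 Cells expressing a UAS-driven beta-lactamase reporter (PPARd-bla HEK293H) were given test compounds after a 5 h settle and kept at 37 C. Reporter activity was then measured as FRET fluorescence using LiveBLAzer B/G substrate.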

[11] = qHTS assay to identify small molecule antagonists of the peroxisome proliferator-activated receptor delta (PPARd) signaling pathway - cell viability counter screen (AID 743213); note: nearly all actives have a fitted effect of over 50% in size
Summary of the method: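 HEK293H PPARd UAS-bla cells, 5 h pre-incubation, compound + L165041 300 nM final, 17 h 37 C; B/G FRET substrate 2 h RT; then CellTiter-Glo 30 min RT, luminescence.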

[12] = qHTS assay to identify small molecule agonists of the farnesoid-X-receptor (FXR) signaling pathway - cell viability counter screen (AID 743218); note: nearly all actives have a fitted effect of over 45% in size
Summary of the method: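 Same-well cytotoxicity check on FXR-UAS-bla HEK 293T cells: 5 h attachment, 16 h compound at 37 C, CellTiter-Glo luminescence read at room temperature after 30 min.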

[13] = qHTS assay to identify small molecule antagonists of the farnesoid-X-receptor (FXR) signaling pathway - cell viability counter screen (AID 743221; active = well fitted cell-killing curve with a large enough effect in the repeat runs, not every such curve was filed as active; note: nearly all actives have a fitted effect of over 50% in size)
Summary of the method: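 CellTiter-Glo, 30 min RT, luminescence; same wells as the LiveBLAzer FRET read. Cells: FXR-UAS-bla HEK 293T. Treatment: compound with chenodeoxycholic acid 50 uM final, 16 h at 37 C.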

[14] = target: Vitamin D3 receptor (Homo sapiens) (UniProt P11473); test: qHTS assay to identify small molecule agonists of the vitamin D receptor (VDR) signaling pathway (AID 743222; calls by dose curve)
Sequence of Vitamin D3 receptor (Homo sapiens) (P11473 whole entry, looked up): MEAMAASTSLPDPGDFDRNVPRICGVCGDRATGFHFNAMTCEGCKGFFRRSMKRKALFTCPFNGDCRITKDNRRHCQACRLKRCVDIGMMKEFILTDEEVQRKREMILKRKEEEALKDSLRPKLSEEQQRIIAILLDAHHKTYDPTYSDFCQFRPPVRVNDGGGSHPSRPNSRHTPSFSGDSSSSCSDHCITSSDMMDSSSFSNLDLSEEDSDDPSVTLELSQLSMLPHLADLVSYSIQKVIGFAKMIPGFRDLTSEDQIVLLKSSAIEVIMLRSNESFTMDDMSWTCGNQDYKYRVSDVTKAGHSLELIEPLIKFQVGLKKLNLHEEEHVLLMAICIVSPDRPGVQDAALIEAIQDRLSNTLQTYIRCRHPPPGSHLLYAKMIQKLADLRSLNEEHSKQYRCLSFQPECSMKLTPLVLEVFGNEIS
Summary of the method: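 Using LiveBLAzer B/G FRET detection, agonism was scored in VDR-bla cells exposed overnight (16 h, 37C) to DMSO-dissolved compounds; substrate incubation was 2 h at room temperature.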

[15] = target: Aryl hydrocarbon receptor (Homo sapiens) (UniProt P35869); test: qHTS assay to identify small molecule that activate the aryl hydrocarbon receptor (AhR) signaling pathway (AID 743085);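 note: HG2L7.5c1 human HepG2 liver cells with stably integrated DRE-driven firefly reporter; series mostly up to about 70 µM; nearly all actives have a fitted effect of over 15% in size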
Sequence of Aryl hydrocarbon receptor (Homo sapiens) (P35869 whole entry, looked up): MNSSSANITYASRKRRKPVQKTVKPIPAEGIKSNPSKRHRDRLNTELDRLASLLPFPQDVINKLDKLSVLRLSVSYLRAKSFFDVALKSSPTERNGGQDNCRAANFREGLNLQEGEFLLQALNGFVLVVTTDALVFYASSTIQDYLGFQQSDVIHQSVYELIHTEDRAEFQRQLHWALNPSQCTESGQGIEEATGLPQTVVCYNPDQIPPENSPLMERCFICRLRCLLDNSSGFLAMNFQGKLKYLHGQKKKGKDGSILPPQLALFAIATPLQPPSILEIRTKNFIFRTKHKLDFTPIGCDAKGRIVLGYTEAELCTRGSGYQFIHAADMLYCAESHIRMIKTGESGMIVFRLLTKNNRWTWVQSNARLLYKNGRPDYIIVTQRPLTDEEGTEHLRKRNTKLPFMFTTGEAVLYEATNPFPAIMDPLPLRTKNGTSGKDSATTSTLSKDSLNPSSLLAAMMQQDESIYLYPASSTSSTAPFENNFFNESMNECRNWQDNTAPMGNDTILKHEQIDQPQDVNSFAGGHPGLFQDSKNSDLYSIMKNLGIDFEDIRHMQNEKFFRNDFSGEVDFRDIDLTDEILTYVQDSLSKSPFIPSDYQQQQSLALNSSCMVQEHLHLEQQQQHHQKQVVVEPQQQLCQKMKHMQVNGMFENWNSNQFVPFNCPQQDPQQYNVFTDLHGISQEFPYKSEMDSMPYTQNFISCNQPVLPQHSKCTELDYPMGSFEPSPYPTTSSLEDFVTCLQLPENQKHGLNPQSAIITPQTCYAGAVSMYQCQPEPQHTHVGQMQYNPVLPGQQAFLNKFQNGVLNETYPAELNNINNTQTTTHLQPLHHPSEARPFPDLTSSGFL
Summary of the method: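 Reporter assay in engineered HepG2 line HG2L7.5c1, whose plasmid carries twenty dioxin responsive elements upstream of firefly luciferase. Treatment lasted 24 h at 37C; ONE-Glo luminescence gauged induction.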

[16] = target: Bile acid receptor (Homo sapiens) (UniProt Q96RI1); test: qHTS assay to identify small molecule antagonists of the farnesoid-X-receptor (FXR) signaling pathway (AID 743217; active = well fitted inhibition curve with a large enough effect in the signal ratio in the repeat runs, not every such curve was filed as active; the % refers to the signal ratio)
Sequence of Bile acid receptor (Homo sapiens) (Q96RI1 whole entry, looked up): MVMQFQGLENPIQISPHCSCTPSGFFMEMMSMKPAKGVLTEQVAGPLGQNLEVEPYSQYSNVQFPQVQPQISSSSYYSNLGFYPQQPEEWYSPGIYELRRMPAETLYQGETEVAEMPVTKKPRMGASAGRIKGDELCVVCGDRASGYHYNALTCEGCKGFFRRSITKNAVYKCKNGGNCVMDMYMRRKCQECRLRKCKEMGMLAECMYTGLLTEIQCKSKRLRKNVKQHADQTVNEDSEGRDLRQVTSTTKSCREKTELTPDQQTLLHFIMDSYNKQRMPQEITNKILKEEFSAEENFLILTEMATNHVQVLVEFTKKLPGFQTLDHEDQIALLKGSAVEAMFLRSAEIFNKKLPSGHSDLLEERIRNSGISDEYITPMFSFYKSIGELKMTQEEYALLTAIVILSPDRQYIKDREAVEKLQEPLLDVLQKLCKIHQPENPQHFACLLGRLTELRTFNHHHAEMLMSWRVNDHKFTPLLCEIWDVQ
Summary of the method: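 Quantitative HTS, beta-lactamase reporter format: FXR-UAS-bla HEK 293T cells co-treated 16 h at 37 °C with compounds and 50 uM final chenodeoxycholic acid, then read by B/G FRET fluorescence.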

[17] = target: Bile acid receptor (Homo sapiens) (UniProt Q96RI1); test: qHTS assay to identify small molecule agonists of the farnesoid-X-receptor (FXR) signaling pathway (AID 743220; active = well fitted activation curve with a large enough effect in the signal ratio in the repeat runs, not every such curve was filed as active; the % refers to the signal ratio)
Summary of the method: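 FXR-UAS-bla HEK 293T cells carrying a UAS-driven beta-lactamase reporter were plated for 5 h at 37C/5% CO2, then exposed to DMSO-dissolved Tox21 10K compounds for 16 h at 37C. A LiveBLAzer B/G FRET substrate was loaded for 2 h at room temperature before fluorescence reading.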

[18] = target: Vitamin D3 receptor (Homo sapiens) (UniProt P11473); test: qHTS assay to identify small molecule antagonists of the vitamin D receptor (VDR) signaling pathway (AID 743223; active = well fitted inhibition curve with a large enough effect in the signal ratio in the repeat runs, not every such curve was filed as active; the % refers to the signal ratio)
Summary of the method: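 After VDR-bla cells are plated and left 4 h at 37C, DMSO-dissolved compounds and 3 nM (final) calcitriol agonist are added. Incubation continues 16 h at 37C; FRET beta-lactamase substrate then develops 2 h at room temperature.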

[19] = target: Peroxisome proliferator-activated receptor gamma (Homo sapiens) (UniProt P37231); test: qHTS assay to identify small molecule antagonists of the peroxisome proliferator-activated receptor gamma (PPARg) signaling pathway (AID 743191; calls by dose curve; note: series mostly up to about 63 µM; nearly all actives have a fitted effect of over 30% in size)
Summary of the method: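 GeneBLAzer PPARg UAS-bla HEK293H cells carrying a UAS-driven beta-lactamase reporter were plated at 3000 cells/well, preincubated 5 h at 37C, then given compound for 17 h at 37C; LiveBLAzer B/G FRET substrate was read after 1 h at room temperature.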

[20] = target: Peroxisome proliferator-activated receptor delta (Homo sapiens) (UniProt Q03181); test: qHTS assay to identify small molecule antagonists of the peroxisome proliferator-activated receptor delta (PPARd) signaling pathway (AID 743215; active = well fitted inhibition curve with a large enough effect in the signal ratio in the repeat runs, not every such curve was filed as active; the % refers to the signal ratio;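 note: cells stimulated with agonist L165041 at 300 nM final during compound exposure; series mostly up to about 62 µM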)
Summary of the method: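 Screen format: qHTS, antagonist mode. HEK293H PPARd-bla cells received compound and 300 nM L165041 (final), 17 h, 37 C. Beta-lactamase detected via FRET substrate fluorescence, 2 h, room temperature.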

| SMILES | Potency [1] | outcome [2] | outcome [3] | outcome [4] | Potency [5] | outcome [6] | outcome [7] | Potency [8] | outcome [9] | outcome [10] | outcome [11] | Potency [12] | Potency [13] | outcome [14] | Potency [15] | outcome [16] | outcome [17] | outcome [18] | outcome [19] | Potency [20] |
| --- | --- | --- | --- | --- | --- | --- | --- | --- | --- | --- | --- | --- | --- | --- | --- | --- | --- | --- | --- | --- |
| CC1=CCC2CC1C2(C)C (stereo unspecified) | inactive | inactive | inactive | inactive | inactive | inactive | inactive | inactive | inactive | inactive | inactive | inactive | inactive | inactive |  |  |  |  |  |  |
| OCCOCCN1CCN(C2=Nc3ccccc3Sc3ccccc32)CC1 |  | inactive |  | inactive |  | inactive | inactive | inactive | inactive |  |  | inactive | inactive | inactive | inactive | inactive | inactive | inactive |  |  |
| O=C(Oc1ccccc1)c1ccccc1 | inactive | inactive | inactive | inactive | inactive | inactive | inactive | inactive | inactive | inactive | inactive | inactive | inactive |  |  | inactive | inactive |  | inactive | inactive |
| CC(=O)OCC(=O)[C@@]12N=C(C)O[C@@H]1C[C@H]1[C@@H]3CCC4=CC(=O)C=C[C@]4(C)[C@H]3[C@@H](O)C[C@@]12C | inactive | inactive | inactive | inactive |  | inactive | inactive | inactive | inactive |  | inactive | inactive | inactive | inactive |  |  |  | inactive | inactive | inactive |
| CCCCN(CCCC)CCCC | inactive | inactive |  | inactive | inactive | inactive | inactive | inactive | inactive | inactive |  | inactive | inactive | inactive | inactive | inactive | inactive | inactive |  | inactive |
| O=C(O)c1cc(O)c(O)c(O)c1 | inactive and 49 µM (active) |  | inactive | inactive |  | inactive | inactive | inactive | inactive |  |  | inactive | inactive | inactive | inactive |  |  | inactive |  | inactive |
| CC(C)CC(=O)CC(C)C |  | inactive |  | inactive | inactive | inactive | inactive | inactive | inactive |  | inactive | inactive | inactive | inactive |  |  |  | inactive |  |  |
| CN(C)CCC(c1ccccc1)c1ccccn1 (stereo unspecified) | inactive | inactive |  | inactive | inactive | inactive | inactive | inactive | inactive | inactive |  | inactive | inactive | inactive | inactive |  |  | inactive |  |  |
| CCCCC(CC)COC(=O)CS (stereo unspecified) |  | inactive |  | inactive | inactive | inactive | inactive | inactive | inactive |  | inactive | inactive | inactive | inactive |  |  |  | inactive |  |  |
| CC1=C(C)S(=O)(=O)CCS1(=O)=O | inactive | inactive |  | inactive | 1090 nM (active) | inactive | inactive | inactive | inactive | inactive | inactive | inactive | inactive | inactive | inactive |  |  | inactive |  | inactive |
| CN(C)CCCN | inactive | inactive | inactive | inactive | inactive | inactive | inactive | inactive | inactive |  | inactive | inactive | inactive | inactive | inactive | inactive | inactive | inactive |  | inactive |
| OCCOCCOCCO | inactive | inactive | inactive | inactive | inactive | inactive | inactive | inactive | inactive |  | inactive | inactive | inactive | inactive |  |  |  | inactive | inactive |  |
